VP16 counter: Gal4-VP16 reporter inhibition counter-screen. Drosophila S2 Gal4-VP16 UAS-luciferase, luminescence, 20 h. Potency, µM (doses to about 53.6 µM), most hits filed as inhibitors. actives 3.5% (n = 310,000);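 note: Gal4-VP16 expression switched on by copper sulfate through the metallothionein promoter; nearly all actives have a fitted effect of over 50% in size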
DT40 TDP1 CPT: DT40-hTDP1 cell growth loss with CPT; chicken DT40 Tdp1-/-;hTDP1 cells + 20 nM CPT, ATP luminescence, 48 h; Potency, µM (titrated, usually from 46.2 µM), most hits filed as inhibitors; actives 12% (n = 420,000); note: nearly all actives have a fitted effect of over 55% in size
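Chicken DT40 Tdp1-/- cells stably complemented with human TDP1 were seeded at 400 cells/well in medium containing 20 nM camptothecin, exposed to pin-transferred compounds, and grown at 37 °C for at least 48 hr. Viability was read as ATP luminescence.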
RORgamma inh: ROR gamma (mouse) transcription inhibition. P51450. Drosophila S2 Gal4-RORgamma UAS-luciferase reporter, 20 h. Potency, µM (titrated, usually from 53.6 µM), most hits filed as inhibitors. actives 5.4% (n = 310,000); note: nearly all actives have a fitted effect of over 60% in size
Target sequence (P51450 whole entry, looked up, the tested form may be a part): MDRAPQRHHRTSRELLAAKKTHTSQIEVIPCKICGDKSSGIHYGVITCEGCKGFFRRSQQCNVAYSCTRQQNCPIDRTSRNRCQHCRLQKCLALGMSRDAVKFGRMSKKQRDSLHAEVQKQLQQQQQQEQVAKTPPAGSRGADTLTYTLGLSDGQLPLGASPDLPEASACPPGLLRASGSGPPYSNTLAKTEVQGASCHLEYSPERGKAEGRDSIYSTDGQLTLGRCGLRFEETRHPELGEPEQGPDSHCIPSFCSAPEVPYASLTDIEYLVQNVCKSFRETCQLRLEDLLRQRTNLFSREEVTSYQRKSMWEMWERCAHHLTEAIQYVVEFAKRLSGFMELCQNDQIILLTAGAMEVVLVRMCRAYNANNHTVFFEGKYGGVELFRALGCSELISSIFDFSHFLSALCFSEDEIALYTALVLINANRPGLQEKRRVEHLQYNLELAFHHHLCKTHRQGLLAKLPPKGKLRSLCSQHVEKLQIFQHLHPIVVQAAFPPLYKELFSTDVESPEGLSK
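Luciferase reporter read in Schneider cells carrying Gal4-RORγ (mouse) and UAS-Photinus luciferase; cells given compound 1 h before 700 uM copper sulfate induction, then incubated 20 h at ambient temperature.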
TDP1 cell noCPT: qHTS for Inhibitors of human tyrosyl-DNA phosphodiesterase 1 (TDP1): qHTS in cells in absence of CPT; DT40 Tdp1-/- hTDP1 cells, no CPT, ATP luminescence, 48 h; AID 686978, 2013; actives 15% (n = 420,000); Potency, µM (titrated, usually from 46.2 µM), most hits filed as inhibitors; note: nearly all actives have a fitted effect of over 55% in size
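A cellular qHTS used chicken DT40 cells lacking endogenous Tdp1 but carrying stably transfected human TDP1. Compounds were applied without camptothecin, and cell growth kinetics were judged by ATP-dependent luminescence after ≥48 hr.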
LDHA inh: blocks human lactate dehydrogenase A | P00338 | purified LDHA, NADH/diaphorase-resazurin fluorescence; stronger effect = lower value | activity change, % (values are at about 110 or 230 µM) | actives 0.15% (n = 480,000); in the data active = activity change below about -30%; inconclusive = mostly about -25% to -30%
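Resorufin fluorescence (ex540/em590), read at 0 and 20 min after diaphorase/resazurin addition, reports the NADH left after a 5 min room-temperature reaction of 2 nM human LDH5 with 0.06 mM NADH and 0.2 mM pyruvate.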
IL1B secr inh: inflammasome signaling inhibition, IL-1 beta readout; THP-1 LPS/ATP IL-1B secretion, AlphaLISA, 16 h; stronger effect = lower value; activity change, % at 57.5 µM; actives 4.7% (n = 360,000); AID 743279; in the data active = activity change below about -50%; inconclusive = mostly about -30% to -49%
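Secreted IL-1B measured by AlphaLISA bead assay after 16 h compound exposure of THP-1 cells; compounds (final up to 57.5 uM) added 1 h before LPS (250 ng/mL) and ATP (1.25 mM) stimulation; lower signal means less secretion.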
Hits are given with their value; – = inactive; ? = inconclusive; · = no result shown; ! = a repeat was not active; [ ] = another dose, or the depositor's remark. Sampled rows, rich in hits. Any-hit rate of the full collection: about 18%. Unless noted, calls come from the whole dose curve; as a rule, active = well fitted curve in the direction sought with a large enough effect; inconclusive = small, poorly fitted or top-dose-only effect, or another doubt; inactive = no such curve, though single readings can be large; an effect the other way counts as inactive or inconclusive.

SMILES | VP16 counter | DT40 TDP1 CPT | RORgamma inh | TDP1 cell noCPT | LDHA inh | IL1B secr inh
Cc1c(CCOC(=O)c2ccccc2)sc[n+]1CC(=O)c1ccc(Br)cc1 | – | ? | – | ? | – | -65
O=C(NC(=S)Nc1ccccc1N1CCCCC1)c1ccc(-c2cccc([N+](=O)[O-])c2)o1 | 2.24µM | ? | 0.501µM | 23.1µM | – | –
CCC(Oc1ccccc1)C(=O)Nc1cc(-c2ccccc2OC)nn1-c1ccccc1 (stereo unspecified) | · | ? | · | 23µM | – | ·
Cc1cccc2nc(-c3ccco3)c(Nc3ccccc3)n12 | – | ? | – | ? | – | –
C=CC[C@@H](Cc1ccc(F)cc1)C(=O)OC[C@@H]1CCCN1C(=O)[C@@H](CC=C)CC(=O)N[C@H](CO)Cc1ccccc1 | · | 10.3µM | · | 16.4µM | – | ?
Cc1c(Cl)cccc1NC(=O)NC1CCCCC1 | – | – | – | – | – | –
O=C(CSc1n[nH]c(-c2ccccn2)n1)Nc1ccccc1F | 5.01µM | 4.11µM | 3.55µM | 2.91µM | – | –
COCCNc1c2c(c(C#N)c3nc4ccccc4n13)CCCC2 | – | 26µM | – | 21µM | – | –
CCCn1c(NC(=O)CCOc2ccc(C)cc2)nc2ccccc21 | · | · | · | · | – | ·
CCC(C)NC(=O)c1c(C)oc2ncn(CC(C)C)c(=O)c12 (stereo unspecified) | · | – | · | ? | – | ·
Cc1occc1C(=O)O/N=C(\N)c1ccccc1 | 10µM | ? | ? | ? | – | ·
COc1ccccc1C(=O)N1CCN(CCNC(=O)C(=O)Nc2ccc(Br)c(C)c2)CC1 | – | ? | – | 10.3µM | – | –
N=c1sccn1CC(=O)Nc1cccc(Oc2ccccc2)c1 | – | ? | – | 22.4µM | – | –
CCCCn1c(SCC(=O)NCc2ccc3c(c2)OCO3)nc2cc(C(=O)OC)ccc2c1=O | · | · | · | · | – | ·
COc1ccc(-c2oc3ccc(N4CCOCC4)cc3c2C#CC2(O)CCCCC2)cc1 | · | ? | · | 16.4µM | – | –
Fc1ccc(NC(=S)NC2CCCCC2)c(F)c1F | 7.1µM | 21µM | 8.9µM | 21µM | – | –
O=C(NCCc1ccccc1)c1cc([N+](=O)[O-])ccc1N1CCOCC1 | · | ? | · | – | – | –
O=S(=O)(c1ccccc1)N1CCC2(CCCN(c3ccncc3)C2)CC1 | ? | 2.1µM | – | 1.2µM | · | ·
Cc1onc(-c2c(Cl)cccc2Cl)c1C(=O)NC(=S)N1CCOCC1 | 0.71µM | ? | 0.16µM | ? | – | –
CCOC(=O)c1cc2c(=O)n3ccccc3nc2n(CCOC)c1=NC(=O)c1cc2ccccc2o1 | · | – | · | – | – | ·
COc1cc(C=C2C(=O)C=CC2=O)ccc1O | · | 0.16µM | · | 0.26µM | – | -113
CS(=O)(=O)N(CC(=O)Nc1ccccc1C(=O)NCc1ccccc1)c1ccc2c(c1)OCCO2 | – | ? | – | ? | – | –
COc1ccc(Cn2c(=O)[nH]c3cc(C(=O)N4CCN(c5cc(C)ccc5C)CC4)ccc3c2=O)cc1 | · | ? | · | ? | – | ·
OCc1ccc(-c2nc3ccccc3s2)o1 | · | · | · | · | – | ·
COc1ccc(OC)c(CC(=O)Nc2ccc3c(c2)CCC3)c1 | – | – | – | – | – | –
Cc1cccc(NC(=O)C23CC4CC(CC(Cl)(C4)C2)C3)c1 | · | · | · | · | – | ·
CCCCCCSc1cc(-c2nc3ccc(C)cn3c2NCc2ccccc2)ccc1OC | · | 23µM | · | 9.2µM | – | -51!
CCCCc1nn2c(=O)cc(COC(=O)c3cccc(NC(=O)c4ccccc4F)c3)nc2s1 | · | · | · | · | – | ·
Cc1ccc2cccnc2c1NC(=S)NC(=O)c1ccccc1 | 3.5µM | ? | 1.3µM | – | – | –

Source: PubChem
